# This is a sample that favours compounds with a hit; in the whole collection about 0.98% have one here.
# LANA DNA inh – inhibitors of KSHV LANA C-terminal domain DNA binding; MBP-C-LANA/FAM-LBS DNA binding, fluorescence polarization; inhibition, % at 9 µM; actives 0.078% (n = 340,000);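 active means highest replicate inhibition at or above 60% at 9 µM, even if other replicates fall short; inactive means all replicates below 60% inhibition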;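 further: 0% = neutral control wells and 100% = 4 µM acridine orange control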
# Cardiac RTF inh – cardiac RTF calcium desensitization; P19429+P45379; IANBD-labeled cardiac RTF, Ca2+ fluorescence; inhibition, % at 7.15 µM; actives 0.12% (n = 340,000);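 active means inhibition above the mean inhibition of all tested compounds plus 3 SD, cut at about 17% in these data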;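 further: assay run at fixed EC70 calcium of 1.6 mM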
# cardiac RTF act – cardiac RTF calcium sensitization; P19429+P45379; IANBD-labeled TnC RTF fluorescence at EC20 calcium; 0% EC20 calcium, 100% full calcium; activation, % at 7.2 µM; actives 0.24% (n = 340,000); AID 493008;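 active means activation above the mean over all tested compounds plus 3 SD, cut at about 30% in these data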;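 further: rise in fluorescence read as greater calcium sensitivity of cardiac thin filaments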
# Keap1 Nrf2 FP – Keap1-Nrf2 (human) interaction inhibition; Q14145; Keap1 Kelch-Nrf2 peptide fluorescence polarization, 1536-well; inhibition, % at 9.4 µM; actives 0.15% (n = 340,000); AID 504523; in the data active means inhibition above about 12%;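 further: human Keap1 Kelch domain with fluorescein labeled Nrf2 9mer peptide probe; 0% = neutral control wells and 100% = peptide positive control; higher means more block of Keap1 binding to Nrf2 peptide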
# Target sequence (Q14145 whole entry, looked up, the tested form may be a part): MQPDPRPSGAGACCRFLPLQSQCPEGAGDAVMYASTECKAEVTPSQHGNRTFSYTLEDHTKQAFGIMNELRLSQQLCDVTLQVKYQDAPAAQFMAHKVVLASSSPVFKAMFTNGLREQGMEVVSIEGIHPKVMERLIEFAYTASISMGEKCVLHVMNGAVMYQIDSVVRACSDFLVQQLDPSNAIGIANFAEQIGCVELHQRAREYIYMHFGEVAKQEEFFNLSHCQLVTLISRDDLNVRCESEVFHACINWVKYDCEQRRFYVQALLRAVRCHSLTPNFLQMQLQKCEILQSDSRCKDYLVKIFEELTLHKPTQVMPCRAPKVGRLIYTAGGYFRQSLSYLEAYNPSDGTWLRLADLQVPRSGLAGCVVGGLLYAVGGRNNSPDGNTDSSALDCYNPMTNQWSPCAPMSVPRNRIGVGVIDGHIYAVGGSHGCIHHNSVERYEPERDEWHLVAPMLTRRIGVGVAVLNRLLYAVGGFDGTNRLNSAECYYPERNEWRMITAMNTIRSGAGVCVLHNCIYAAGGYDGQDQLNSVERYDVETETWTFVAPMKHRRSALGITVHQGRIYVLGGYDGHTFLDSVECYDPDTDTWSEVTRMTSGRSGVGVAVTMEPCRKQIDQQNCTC
# LANA-H2A inh – blocks KSHV LANA binding to histone H2A/H2B; Q9QR71; cell-free LANA-H2A/H2B peptide, fluorescence polarization; inhibition, % (test concentration not listed); actives 0.6% (n = 320,000); in the data active means inhibition mostly above about 10%, no sharp cut-off; inactive means mostly below about 6.7%
# Numbers without * were called inactive; i = inactive; ? = inconclusive; · = not tested or not shown; + = active, no number; ! = a repeat was not active.
SMILES,LANA DNA inh,Cardiac RTF inh,cardiac RTF act,Keap1 Nrf2 FP,LANA-H2A inh
Cc1ccc(NC(=O)c2ccccc2OCC(=O)Nc2ccccc2F)cc1S(=O)(=O)N(C)C,-3,-12,0,1,0
COCCN(CCOC)Cc1c(O)ccc2c1O/C(=C\c1ccco1)C2=O,65*,-94,69*,1,9
Fc1ccc(CN2C3=NCCN3c3ccccc32)cc1,0,-11,0,1,-1
O=C(/C=C/c1cccs1)Nc1nncs1,2,-3,2,-1,15*
O=C(Cc1ccc(Br)cc1)N1CCN(c2ccccc2O)CC1,0,-26,0,-3,-7
COc1cc(NC(=S)NC(=O)c2cccs2)ccc1NC(=O)C(C)C,-2,-12,2,-3,37*
COc1ccc(Cl)cc1-c1nc(SCC(=O)NC2CCCC2)n[nH]1,1,8,-4,-5,-3
CC(=O)Nc1ccc(-c2cn3ccsc3n2)cc1,1,-10,6,-4,15*
C/C(=N\NC(=O)c1cc(-c2ccccn2)nc2ccccc12)c1cccc([N+](=O)[O-])c1,98*,-1,6,-6,-6
COc1ccccc1CNC(=O)CSc1nc2nc(C)cc(C)n2n1,0,-8,4,-4,50*
CC(=O)Nc1ccc(NC(=O)Nc2ccc(C)cc2C)cc1,0,-4,4,-6,15*
CCn1c2ccccc2c2cc(NC(=O)c3cccc([N+](=O)[O-])c3)ccc21,-1,1,3,-4,79*
CCOC(=O)C(C)On1c(-c2cccc(Cl)c2)nc2ccc([N+](=O)[O-])cc21 (stereo not given),1,7,11,-3,51*
Cc1ccc(S(=O)(=O)NNC(=O)CCCCC(=O)NNS(=O)(=O)c2ccc(C)cc2)cc1,0,-6,-2,0,7.7*
CCOC(=O)C1(Cc2cccc(Cl)c2)CCCN(C(=O)c2ccco2)C1 (stereo not given),1,-2,0,-3,4
O=C(CCNC(=O)c1ccc([N+](=O)[O-])cc1)Nc1cccc(S(=O)(=O)N2CCOCC2)c1,-1,-1,2,2,-4
O=C(CN1CCN(S(=O)(=O)c2cccc(Br)c2)CC1)NCCc1cccs1,-4,-1,-3,-5,-157
COc1cccc(SCC2CSc3nc4ccccc4c(=O)n32)c1 (stereo not given),-1,0,12,-5,-1
CC(=O)C[C@@H](O)CC(=O)[C@@H]1OC(=O)CCCCCCCCc2ccccc21,0,0,0,-1,9.2*
Cc1cccc(N2C(=O)C(O)=C(C(=O)c3cccs3)C2c2ccc(F)cc2)n1 (stereo not given),0,-2,-6,-4,0
Cc1cccc(Oc2coc3cc(OC(=O)c4cncc(Br)c4)ccc3c2=O)c1,-2,-13,11,-4,3.5*
Cc1cc2n(c(=O)c1C#N)CCCN2c1ccccc1,2,-3,-2,-6,-3
CCOC(=O)c1c(NC(=O)Cc2ccccc2)sc2c1CCN(C)C2,-1,-4,-3,-2,-11
O=C1CC(=O)N(Cc2ccco2)C(=O)N1,94*,5,-10,-18,-4
COc1cc(/C=N/NC(=O)CN(Cc2ccco2)S(=O)(=O)c2ccccc2)ccc1O,1,0,-1,2,1
SMILES,LANA DNA inh,Cardiac RTF inh,cardiac RTF act,Keap1 Nrf2 FP,LANA-H2A inh
CCOc1ccc(S(=O)(=O)NCCC(=O)NCC2(N3CCCCC3)CCCCC2)cc1,2,-3,-2,4,168*
O=C1C[C@@H]2c3c(cccc3CN1Cc1ccc(F)cc1)C[C@@H](O)[C@H]2O,0,-3,-9,4,1
Brc1ccc(C2=CC(c3cccs3)n3ncnc3N2)cc1 (stereo not given),101*,i,707*,55*,59*
CCOc1ccc(Nc2ccc(N)c(S(=O)(=O)O)c2)cc1,88*,-2,-3,7,·
Cc1ccccc1C(=O)NNC(=O)CSc1nc2ccccc2c(=O)[nH]1,1,-4,-3,0,2
COc1ccc(Cl)cc1NC(=O)c1cc(-c2cc(C)ccc2O)n[nH]1,0,-2,0,-1,2
COc1ccc(/C=c2\s/c(=C/C(=O)c3ccc(C)cc3)[nH]c2=O)c(OC)c1,1,-166,99*,2,3
N#CC1=C(N)Oc2cc(O)c(Cl)cc2C1c1ccccc1F (stereo not given),21,-54,33*,-9,7
O=C1CCCN2N=C(SCC(=O)Nc3cccc(Cl)c3)SC2=N1,1,-5,-1,-2,26*
O=C(Nc1ccccc1Cl)c1cccc(NC(=O)C2CCCC2)c1,0,4,4,-2,-3
c1ccc(COc2ncnc3c2ncn3CCCNCCN2CCOCC2)cc1,0,-8,-1,-3,·
CN(C)c1nc(N(C)C)nc(N(C)C)n1,0,10,5,6,19*!
NC(=S)NN=Cc1ccc(-c2ccc(S(=O)(=O)Nc3ncccn3)cc2)o1,73*,2,-5,?,·
O=c1[nH]c(=O)n(C2CC(O)C(CO)O2)cc1I (stereo not given),-1,-6,-3,-7,·
CC1(C)c2[nH]c3ccccc3c2C[C@@H]2C(=O)N(Cc3ccc(F)cc3)C(=O)N21,-1,5,-4,-4,5
COc1cc2c(cc1NC(=O)COC(=O)[C@@H](NC(=O)c1ccccc1)C(C)C)oc1ccccc12,1,7,5,-1,25*
COc1cccc(/C(O)=C/c2nc3ccc(C(=O)NCCc4ccc(Cl)cc4)cc3[nH]c2=O)c1,1,-3,99*,-1,·
COc1ccc(Cl)cc1NC(=O)C/C(C)=N/NC(=O)C(=O)NCc1ccccc1,-1,-6,5,-4,15*
O=C(/C=C/c1cccc(Cl)c1)OCc1cn2cc(Cl)ccc2n1,0,-4,1,2,0
Cc1c(NC(=O)CSc2ncnc3ccccc23)c(=O)n(-c2ccccc2)n1C,-3,-6,-3,0,3
C[C@@H]1C[C@H]2[C@@H]3CCC4=CC(=O)C=C[C@]4(C)[C@@]3(F)[C@@H](O)C[C@]2(C)[C@@]1(O)C(=O)COP(=O)(O)O,-3,-9,6,-6,47*!
CC[C@@]12C(=O)N(c3cccc(Cl)c3)C(=O)N1[C@H](c1ccc(Br)cc1)[C@@H]1C(=O)N(C(C)(C)C)C(=O)[C@@H]12,1,-11,-7,-1,3
CCc1ccccc1N(CC(=O)NC1CCCC1)C(=O)CNC(=O)c1cccs1,2,-9,3,-1,0
CCCSc1ncnc2[nH]ncc12,-1,2,-4,-3,·
C=C(C)CC(Nc1ccc(OC)cc1)c1ccco1 (stereo not given),0,-2,1,-2,-9
Cc1ccc(CNC(=O)C2CCN(c3nn4c(=O)cc(C)nc4s3)CC2)cc1,1,-1,-2,-3,-4

# Screens (PubChem BioAssay)
